Hit rate of the full screen: of about 220,000 compounds, about 3,300 (1.5%) were called active. The sample holds actives, similar compounds and a random draw of the others, so the mix is not that of the screen. Unmarked numbers belong to inactive results.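 The calls were made as follows: active = compounds that cut the protein-peptide binding signal by more than 50% relative to plate controls in a single-dose test; inactive = the rest.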

This assay deals with Induced myeloid leukemia cell differentiation protein Mcl-1 (Homo sapiens) (UniProt Q07820). Briefly: Mcl-1/Noxa binding inhibitors, primary screen, biochemical, TR-FRET, 1536-well (AID 1022).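 Also: His-tagged Mcl-1 with rhodamine Noxa BH3 peptide and terbium anti-His antibody; 0% = Mcl-1 plus Noxa peptide wells and 100% = peptide-only wells.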 Conditions: TR-FRET Mcl-1/Noxa peptide binding, 2 h; at 21.7 µM; stronger effect = higher value.
Sequence of Induced myeloid leukemia cell differentiation protein Mcl-1 (Homo sapiens) (Q07820 whole entry, looked up): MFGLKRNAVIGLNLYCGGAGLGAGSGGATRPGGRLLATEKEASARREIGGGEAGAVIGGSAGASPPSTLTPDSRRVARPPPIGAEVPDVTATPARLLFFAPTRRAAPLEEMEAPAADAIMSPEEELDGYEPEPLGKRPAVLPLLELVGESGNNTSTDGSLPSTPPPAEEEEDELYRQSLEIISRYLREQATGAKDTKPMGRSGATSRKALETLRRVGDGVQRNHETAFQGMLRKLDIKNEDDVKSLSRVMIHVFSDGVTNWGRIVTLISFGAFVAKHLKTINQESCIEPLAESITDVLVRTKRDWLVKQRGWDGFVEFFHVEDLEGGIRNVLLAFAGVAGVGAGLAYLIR
Turning to `O=[N+]([O-])c1ccc(N/N=C/c2ccccc2)cc1`, the inhibition was 1.75%. As to `O=C(/C=C/c1ccc(Cl)c([N+](=O)[O-])c1)c1cccnc1`, the inhibition is 52.5% (active).

For `O=C(COc1ccccc1[N+](=O)[O-])NC1CC1`, the inhibition is -42.2%. Turning to `COc1ccc(C(=O)O/N=C(\N)Cc2ccc(Cl)cc2Cl)cc1OC`, the inhibition was 6.09%. `COc1ccc(C(=O)C2CCCN(Cc3ccc4nonc4c3)C2)c(C)c1` (stereo not given): the inhibition is 0.59%. As to `CCN(c1ccc(NC(=O)COC(=O)CCc2nc3ccccc3n2-c2ccccc2)cc1)C(C)C`, the inhibition is 79.3% (active). In the case of `COC(=O)c1ccc(COc2ccc(/C=N/NC(=O)C(=O)Nc3ccc(OC)cc3)cc2OC)o1`, the inhibition is -4.48%.

For the compound `COc1cccc(OC)c1CN(C)C(=O)c1cnccc1C(F)(F)F`, the inhibition was -21.5%. `Cc1ccc(-c2c[n+](CC(=O)Nc3ccccc3)c3n2CCC3)cc1`: the inhibition is -9.73%. As to `Cc1noc(C)c1S(=O)(=O)Nc1cc(C(F)(F)F)ccc1N1CCOCC1`, the inhibition is -6.09%. In the case of `Cc1ccc(-c2nn(-c3ccccc3)cc2/C=C/C(=O)Nc2cccc(S(N)(=O)=O)c2)cc1`, the inhibition is 7.42%.

`CN1CCN(C2=NCCO2)CC1`: the inhibition is 3.88%.

As to `Cc1ccccc1Cn1c2ccccc2c2cnn(CC(=O)NCc3ccco3)c(=O)c21`, the inhibition was 6.08%.

For `Cc1cc(OCC(=O)NC2CCN(C)CC2)ccc1[N+](=O)[O-]`, the inhibition is 55.3% (active).

With `CC1=C(C)CC2C(=O)N(c3cccc4ccccc34)C(=O)C2C1` (stereo not given), the inhibition is 53.5% (active). As for `O=[N+]([O-])c1cc(S(=O)(=O)Nc2cccc(Cl)c2)ccc1N=Nc1c(O)[nH]c2ccccc12`, the inhibition is 71.3% (active). With `O=C(CSc1nnc(Nc2ccccc2)s1)Nc1cccnc1Cl`, the inhibition is 9.43%. In the case of `COC(=O)c1scc(C)c1NC(=O)CSc1ccc(Cl)cc1` it was 2.67%; in that of `CCn1c(CN2C(=O)CSc3ccccc32)n[nH]c1=S`, -15.7%. For `O=C(O)CC1(CC(=O)Nc2cccc(C(F)(F)F)c2)CCCC1`, the inhibition is -33.1%. Take `Cc1cc(C)n(C(=O)c2ccc(S(=O)(=O)N3CCCC3)cc2)n1`: the inhibition was 7.15%. As to `O=C(NCc1ccccn1)c1cc(Br)ccc1Cl`, the inhibition is 15.5%.

Turning to `Nc1ccc(N=Nc2ccccc2Cl)c(N)n1`, the inhibition is 10.8%. With `Cc1ccc(NN=Nc2nc3c([nH]2)c(=O)n(C)c(=O)n3C)cc1` the figure was 55.6% (active). Consider `O=c1oc(-c2ccccc2NS(=O)(=O)c2ccc(Cl)cc2)nc2ccccc12`, for which the inhibition was -43.7%. Take `CC(=O)Nc1ccc(NC(=O)CSc2ncnc3c2cnn3Cc2ccccc2)cc1`: the inhibition was 9.1%. Consider `Cc1cc(C(=O)NNC(=O)c2cccc(S(=O)(=O)N3CCOCC3)c2)c2ccccc2n1`, for which the inhibition is 63.2% (active). As to `Cc1cc(OCCCN2CCN(Cc3ccccc3)CC2)ccc1[N+](=O)[O-]`, the inhibition is 27.1%. In the case of `C/C(=N\NC(=O)CC(C)C)c1c(C(F)(F)F)[nH]n(-c2nc3ccccc3s2)c1=O` it was -81.1%; in that of `CCN1CCN(c2nc(Nc3cccc(F)c3)nc(N)c2[N+](=O)[O-])CC1`, 56.7% (active); in that of `CC(=O)Nc1cccc(C(=O)Nc2nc(C)cs2)c1`, 18.4%. On to `COc1ccc(S(=O)(=O)Nc2ccc(O)c(Sc3nc4ccccc4s3)c2)cc1`, for which the inhibition was 21.8%. In the case of `CC12CN3CCN(CC(C3)/C1=N\NC(=O)c1ccccc1N)C2` it was 15.5%; in that of `CCOc1ccc(NC(=S)NC(=O)/C=C/c2ccc(OC)cc2)c([N+](=O)[O-])c1`, 63.1% (active). Regarding `O=C(Nc1ccc(F)cc1F)N1CCCN(CCOc2ccccc2)CC1`, the inhibition is 9.38%. Consider `Cc1oc(C(N)=O)cc1COc1ccc(C(N)=O)cc1`, for which the inhibition is 7.05%. Regarding `O=C(Nc1nnc(SCc2ccccc2)s1)c1ccco1`, the inhibition was -9.36%.

In the case of `Cc1ccc(NS(=O)(=O)c2ccc(C)c(NC(=O)COc3ccc4ccccc4c3)c2)c(C)c1`, the inhibition is -15.7%. As to `O=C(CSCC(=O)Nc1cccc([N+](=O)[O-])c1)Nc1ccccc1`, the inhibition was -8.73%. Turning to `CCCCSc1nc2ccccc2[nH]1`, the inhibition was 12.9%. As to `CN(C(=O)Nc1ccc(Cl)cc1)n1cnc2ccccc2c1=O`, the inhibition was -0.02%. `COc1ccc(C(=O)CSc2nnc(COc3ccccc3)n2Cc2ccco2)cc1`: the inhibition was 17.5%. For `C=C(C)CNC(=S)Nc1ccc(S(=O)(=O)Nc2cnc3ccccc3n2)cc1`, the inhibition is 6.78%. On to `C#CCO[C@@H]1C[C@H](n2cnc3c(=O)[nH]c(NC(=O)C(C)C)nc32)O[C@@H]1CO`, for which the inhibition was -275%. On to `CC(C)(C)C(=O)CSc1nc2ccccc2o1`, for which the inhibition is 8.46%. In the case of `O=S(=O)(c1cccc(-c2nnc3n2CCCCC3)c1)N1CCOCC1` it was 3.07%; in that of `O=C(Nc1cccnc1)c1ccc(Cl)c([N+](=O)[O-])c1`, 14.2%.

On to `O=C(COc1ccccc1[N+](=O)[O-])N/N=C/c1ccc[nH]1`, for which the inhibition was -5.33%.

Regarding `O=C(NCC1CCCO1)/C(=C\c1ccco1)NC(=O)c1ccccc1` (stereo not given), the inhibition is 4.51%. In the case of `COCCn1c(SCC(=O)c2[nH]c(C)c(C(C)=O)c2C)nc2ccccc2c1=O` it was -5.29%; in that of `Cc1cccc(N(CC(=O)N=Nc2c(O)[nH]c3ccccc23)S(C)(=O)=O)c1C`, 9.08%.

Consider `Nc1ccccc1Sc1ccc(C(F)(F)F)cc1[N+](=O)[O-]`, for which the inhibition was -1.26%. As for `CSC1=NCCN1C(=O)Cc1cccc2ccccc12`, the inhibition was -0.87%.

In the case of `COc1ccc(CCNC(=O)C2CC3Cn4c(nc5cc(C)c(C)cc54)C3N2C)cc1` (stereo not given), the inhibition was -4.09%. Turning to `Cc1nc2cc3c(cc2s1)OCO3`, the inhibition was 4.53%. With `COCCn1nnnc1C(c1cc2ccc(OC)cc2[nH]c1=O)N1CCc2ccccc2C1` (stereo not given) the figure was 58.9% (active). On to `COc1ccc(OCC(=O)Nc2ccc(N3CCC(C)CC3)cc2)cc1`, for which the inhibition is 5.22%. Consider `COc1cc(/C=N/Nc2nc3ccccc3s2)ccc1O`, for which the inhibition is 27.8%. As to `O=C(Nc1ccc(S(=O)(=O)N2CCOCC2)cc1)c1ccc2ncsc2c1`, the inhibition was 15.9%.

As for `CCOc1ccc2[nH]c(=O)c(C(c3nnnn3CCOC)N3CCOCC3)cc2c1` (stereo not given), the inhibition was -4.39%.
